Active and inactive are the calls of the source. How the source made its calls: active means hit-call score of the fitted dose curve at least 0.9, where 1 is the maximum; inactive means score below 0.9.

Read-out in assay [1]: Urokinase-type plasminogen activator receptor (uPAR), PLAUR (gene 5329)
The assay can be described thus: BSK_CASM3C_uPAR: BioMAP Diversity Plus: CASM3C Assay for Urokinase-type plasminogen activator receptor (uPAR) Biomarker Activity (AID 2283054).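 Further: cell-surface uPAR protein level quantified by ELISA.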 The following applies: primary human coronary artery smooth muscle cells; actives raise or lower the signal.

Read-out in assay [2]: Vascular cell adhesion molecule 1 (VCAM1), VCAM1 (gene 7412)
Kind of assay: BSK_CASM3C_VCAM1: BioMAP Diversity Plus: CASM3C Assay for Vascular cell adhesion molecule 1 (VCAM1) Biomarker Activity (AID 2283055).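 Further: VCAM-1 protein level quantified by ELISA on the cells.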 The following applies: primary human coronary artery smooth muscle cells; actives raise or lower the signal.

Read-out in assay [3]: Collagen III, COL3A1 (gene 1281)
Kind of assay: BSK_hDFCGF_CollagenIII: BioMAP Diversity Plus: hDFCGF Assay for Collagen III Biomarker Activity (AID 2283056). To be noted: primary human foreskin fibroblasts; actives raise or lower the signal. The method, boiled down: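 ELISA readout of Collagen III in human dermal (foreskin) fibroblasts, taken 24 h post-treatment. Gain or loss relative to DMSO vehicle fitted in both directions.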

Read-out in assay [4]: Epidermal growth factor receptor (EGFR), EGFR (gene 1956)
The assay can be described thus: BSK_hDFCGF_EGFR: BioMAP Diversity Plus: hDFCGF Assay for Epidermal growth factor receptor (EGFR) Biomarker Activity (AID 2283057). To be noted: primary human foreskin fibroblasts; actives raise or lower the signal. Summed up: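 ELISA readout of EGFR on human dermal fibroblasts (primary foreskin cells), 24 h post-dosing; bidirectional curve fit vs DMSO baseline, gain or loss of signal scored.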

Read-out in assay [5]: Interleukin-8 (IL8), CXCL8 (gene 3576)
The assay can be described thus: BSK_hDFCGF_IL8: BioMAP Diversity Plus: hDFCGF Assay for Interleukin-8 (IL8) Biomarker Activity (AID 2283058). The following applies: primary human foreskin fibroblasts; actives raise or lower the signal. The method, boiled down:
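IL-8 levels read by ELISA at 24 hours after dosing human skin fibroblast cultures. Parallel SRB staining assessed overt cytotoxicity, and gain or loss of signal was fitted against DMSO control.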

Assay [6] in a line: BSK_hDFCGF_Proliferation: Cell Proliferation Assessment in the BioMAP Diversity Plus: hDFCGF Assay (AID 2283059).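 Further: curves fitted for both rise and fall of signal versus DMSO baseline.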 To be noted: primary human foreskin fibroblasts. The method, boiled down:
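This proliferation readout used SRB total-protein staining of human foreskin fibroblasts […], normalized to DMSO with bidirectional curve fitting.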

Read-out in assay [7]: Macrophage colony-stimulating factor (MCSF), CSF1 (gene 1435)
The assay can be described thus: BSK_hDFCGF_MCSF: BioMAP Diversity Plus: hDFCGF Assay for Macrophage colony-stimulating factor (MCSF) Biomarker Activity (AID 2283060). The following applies: primary human foreskin fibroblasts; actives raise or lower the signal. The method, boiled down:
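M-CSF levels read by ELISA at 24 h post-dosing in human skin fibroblasts. Parallel cultures stained with SRB assessed cytotoxicity at the same time point; response fitted in both directions against the DMSO baseline.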

Assay [8] can be described thus: BSK_hDFCGF_SRB: Viability Assessment in the BioMAP Diversity Plus: hDFCGF Assay (AID 2283061).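 Further: cells exposed to compound for 24 h before the read.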 The following applies: primary human foreskin fibroblasts. Summed up: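 Viability was read as total protein: after 10% TCA fixation, wells were stained with 0.1% sulforhodamine B and read at 560 nm. Primary human foreskin fibroblasts were dosed for 24 h, with bidirectional fitting versus DMSO.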

Read-out in assay [9]: TIMP metallopeptidase inhibitor 1 (TIMP1), TIMP1 (gene 7076)
The assay can be described thus: BSK_hDFCGF_TIMP1: BioMAP Diversity Plus: hDFCGF Assay for TIMP metallopeptidase inhibitor 1 (TIMP1) Biomarker Activity (AID 2283062). To be noted: primary human foreskin fibroblasts; actives raise or lower the signal. The method, boiled down: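 TIMP-1 measured by ELISA 24 h after chemical dosing of primary human skin fibroblasts, with gain or loss fitted relative to DMSO. Parallel SRB staining (560 nm) monitored overt cytotoxicity.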

Read-out in assay [10]: Monokine induced gamma interferon (MIG), CXCL9 (gene 4283)
The assay can be described thus: BSK_hDFCGF_MIG: BioMAP Diversity Plus: hDFCGF Assay for Monokine induced gamma interferon (MIG) Biomarker Activity (AID 2283063). The following applies: primary human foreskin fibroblasts; actives raise or lower the signal. The method, boiled down:
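Human primary foreskin fibroblasts in the hDFCGF system, exposed to test chemical for 24 h; MIG measured by ELISA. Bidirectional curve fitting against DMSO negative control as activity baseline.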

Read-out in assay [11]: Matrix Metallopeptidase 1 (MMP1), MMP1 (gene 4312)
The assay can be described thus: BSK_hDFCGF_MMP1: BioMAP Diversity Plus: hDFCGF Assay for Matrix Metallopeptidase 1 (MMP1) Biomarker Activity (AID 2283064). To be noted: primary human foreskin fibroblasts; actives raise or lower the signal. The method, boiled down:
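Human foreskin fibroblasts exposed to chemical for 24 h; MMP1 detected by ELISA, with DMSO as baseline for bidirectional fitting.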

Read-out in assay [12]: Vascular cell adhesion molecule 1 (VCAM1), VCAM1 (gene 7412)
Kind of assay: BSK_hDFCGF_VCAM1: BioMAP Diversity Plus: hDFCGF Assay for Vascular cell adhesion molecule 1 (VCAM1) Biomarker Activity (AID 2283065).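 On AC50: VCAM-1 protein level quantified by ELISA after 24 h chemical exposure.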 The following applies: primary human foreskin fibroblasts; actives raise or lower the signal. Summed up: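 ELISA readout of VCAM-1 on human dermal fibroblast primary cultures, 24 h after chemical exposure. Gain or loss of signal fitted in both directions against DMSO baseline.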

Read-out in assay [13]: Plasminogen activator inhibitor-1 (PAI1), SERPINE1 (gene 5054)
The assay can be described thus: BSK_hDFCGF_PAI1: BioMAP Diversity Plus: hDFCGF Assay for Plasminogen activator inhibitor-1 (PAI1) Biomarker Activity (AID 2283066). The following applies: primary human foreskin fibroblasts; actives raise or lower the signal. The method, boiled down:
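ELISA readout of PAI-1 from primary human skin fibroblast cultures, 24 h after compound addition. Gain or loss of signal was fitted bidirectionally against DMSO baseline.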

Read-out in assay [14]: Intercellular Adhesion Molecule 1 (ICAM1), ICAM1 (gene 3383)
The assay can be described thus: BSK_KF3CT_ICAM1: BioMAP Diversity Plus: KF3CT Assay for Intercellular Adhesion Molecule 1 (ICAM1) Biomarker Activity (AID 2283067). The following applies: primary human keratinocytes with fibroblasts; actives raise or lower the signal. The method, boiled down:
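Cell-surface ICAM-1 was measured by ELISA 24 h after dosing primary human skin keratinocytes co-cultured with fibroblasts. Parallel SRB staining tracked overt cytotoxicity. Gain or loss of signal was fitted relative to DMSO.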

Read-out in assay [15]: Interferon-gamma inducible Protein 10 (IP10), CXCL10 (gene 3627)
Kind of assay: BSK_KF3CT_IP10: BioMAP Diversity Plus: KF3CT Assay for Interferon-gamma inducible Protein 10 (IP10) Biomarker Activity (AID 2283068). To be noted: primary human keratinocytes with fibroblasts; actives raise or lower the signal. Summed up: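 Signal is secreted/surface IP-10 by ELISA in a human primary skin co-culture of keratinocytes and foreskin fibroblasts, taken 24 h post-dosing; DMSO served as negative control.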

Assay [16] in a line: BSK_KF3CT_SRB: Viability Assessment in the BioMAP Diversity Plus: KF3CT Assay (AID 2283069). The following applies: primary human keratinocytes with fibroblasts. The method, boiled down:
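Overt cytotoxicity is assessed as total protein by sulforhodamine B staining in parallel human skin co-cultures at 24 h after dosing. DMSO serves as negative control and baseline.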

Read-out in assay [17]: Interleukin-1 alpha (IL1a), IL1A (gene 3552)
The assay can be described thus: BSK_KF3CT_IL1a: BioMAP Diversity Plus: KF3CT Assay for Interleukin-1 alpha (IL1a) Biomarker Activity (AID 2283070). To be noted: primary human keratinocytes with fibroblasts; actives raise or lower the signal. Summed up: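 Readout is IL-1a level by ELISA, compared bidirectionally with DMSO as baseline. Cells: human keratinocytes co-cultured with foreskin fibroblasts, harvested 24 h post-dose.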

Read-out in assay [18]: TIMP metallopeptidase inhibitor 2 (TIMP2), TIMP2 (gene 7077)
The assay can be described thus: BSK_KF3CT_TIMP2: BioMAP Diversity Plus: KF3CT Assay for TIMP metallopeptidase inhibitor 2 (TIMP2) Biomarker Activity (AID 2283071). The following applies: primary human keratinocytes with fibroblasts; actives raise or lower the signal. The method, boiled down:
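ELISA readout of TIMP-2 in keratinocyte plus foreskin fibroblast co-cultures (human skin primary cells), 24 h post-dose. Gain or loss of signal fitted relative to DMSO.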

Read-out in assay [19]: Transforming growth factor beta 1 (TGFb1), TGFB1 (gene 7040)
Kind of assay: BSK_KF3CT_TGFb1: BioMAP Diversity Plus: KF3CT Assay for Transforming growth factor beta 1 (TGFb1) Biomarker Activity (AID 2283072). To be noted: primary human keratinocytes with fibroblasts; actives raise or lower the signal. The method, boiled down:
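Read-out: ELISA for TGF-b1 in keratinocyte/foreskin fibroblast human skin co-culture, 24 h after dosing; bidirectional curve fit vs DMSO baseline; gain or loss of signal scored.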

Read-out in assay [20]: C-C motif chemokine 2 (Homo sapiens) (UniProt P13500)
Kind of assay: BSK_KF3CT_MCP1: BioMAP Diversity Plus: KF3CT Assay for Monocyte Chemoattractant Protein 1 (MCP1/CCL2) Biomarker Activity (AID 2283073). The following applies: primary human keratinocytes with fibroblasts; actives raise or lower the signal. Summed up: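 ELISA read-out of MCP-1, 24 h post-dose, in primary human skin keratinocytes co-cultured with fibroblasts. Parallel SRB staining monitors cytotoxicity; changes fitted both directions relative to DMSO.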

In general, AC50 refers to the concentration at which the activity in the assay is half-maximal. Take `Oc1cccc2cccnc12`: the outcome in assay [1], in [2] and in assay [5] was inactive. Also, the AC50 in assay [3] was 3.47 µM (active); in [4], 0.275 µM (active); in [6], 0.852 µM (active); in [7] it was 0.301 µM (active); in [8] it was 0.564 µM (active); in assay [9] it was 0.201 µM (active). The AC50 in assay [10] was 0.169 µM (active); in [11], 0.927 µM (active); in [12], 1.03 µM (active); in [13], 0.331 µM (active); in [14] it was 2.14 µM (active); in [15], 2.55 µM (active). The AC50 in assay [16] is 2.78 µM (active); in [17] it was 2.13 µM (active); in assay [18], 3.68 µM (active); in assay [19] it was 2.35 µM (active); in assay [20] it was 2 µM (active).

On to `COC[C@H](C)N(C(=O)CCl)c1c(C)csc1C`, for which the result in assay [1], in [2], in assay [3], in assay [4], in [6] and in assay [7] was inactive. The outcome in assay [9], in [10], in [11], in assay [12], in assay [13] and in [14] was inactive. Moreover, the outcome in [15], in [16], in [17], in assay [18], in [19] and in [20] was inactive.

`O=C1C2(Cl)C3(Cl)C4(Cl)C(Cl)(Cl)C5(Cl)C3(Cl)C1(Cl)C5(Cl)C24Cl` (configuration not stated): the AC50 was 18 µM (active) in [1]; 29 µM (active) in assay [2]; 3.46 µM (active) in assay [3]; 2.09 µM (active) in [4]; 14.3 µM (active) in [5]; 1.42 µM (active) in assay [6]. For the same compound, the AC50 in [7] is 21.9 µM (active); in assay [9] it was 30 µM (active); in assay [10] it was 31 µM (active); in assay [11], 19.3 µM (active); in assay [12], 4.35 µM (active); in [13], 8.81 µM (active). The concentration at half-maximal activity (AC50) in assay [14] is 33 µM (active); in assay [16] it was 8.1 µM (active); in assay [17] it was 22.9 µM (active); in assay [18], 24.2 µM (active); in [19], 6.14 µM (active); in assay [20] it was 35.1 µM (active).

On to `ClC1(Cl)C2(Cl)C3(Cl)C4(Cl)C(Cl)(Cl)C5(Cl)C3(Cl)C1(Cl)C5(Cl)C24Cl` (configuration not stated), for which the result in assay [1], in [2], in assay [4], in assay [5], in [7] and in [8] was inactive. Moreover, the result in assay [9], in [10], in assay [11], in assay [12], in [13] and in assay [14] was inactive. In addition, the result in assay [15], in assay [16], in assay [17], in assay [18], in assay [19] and in assay [20] was inactive. Also, the AC50 in assay [6] is 0.572 µM (active).

Regarding `O=[N+]([O-])c1ccc(O)c([N+](=O)[O-])c1`, the result in assay [1], in assay [2], in [4], in [5], in [6] and in [7] was inactive. For the same compound, the result in assay [8], in assay [9], in assay [10], in [11], in assay [12] and in assay [13] was inactive. Further, the outcome in [14], in [15], in assay [16], in assay [17], in assay [18] and in assay [19] was inactive. The outcome in assay [20] was inactive.

As for `CCCCCCCCc1ccc(O)cc1`, the AC50 was 39.1 µM (active) in [1]; 33.9 µM (active) in assay [2]; 36 µM (active) in assay [5]; 7.67 µM (active) in [6]; 32.9 µM (active) in [7]; 26.4 µM (active) in assay [8]. Moreover, the AC50 in assay [9] is 33.3 µM (active); in assay [10], 34.8 µM (active); in assay [11], 31.9 µM (active); in [12] it was 27.9 µM (active); in assay [13], 14 µM (active); in [14] it was 31.2 µM (active). In addition, the AC50 in assay [15] was 29.5 µM (active); in assay [16], 27.7 µM (active); in [17], 25 µM (active); in assay [18], 30 µM (active); in assay [19] it was 22.4 µM (active). For the same compound, the outcome in assay [4] was inactive.
